This is part of a sample that, as a whole, favours compounds with a hit. Of some 79,000 tested, about 15% had one in any assay. The source made the active and inactive calls. No stated cut-off is given here; in the data, active means growth inhibition above about 70%; inactive means the rest.
What was measured:
[1] = NCI Yeast Anticancer Drug Screen. Data for the rad50 strain (AID 155);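 further: 0% = growth of vehicle-only cultures of the same strain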; conditions: S. cerevisiae rad50 strain growth inhibition, active compounds read high
Outline: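 Genetically altered yeast (DNA repair pathway); compound treatment; growth inhibition vs vehicle ctrl.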

[2] = NCI Yeast Anticancer Drug Screen. Data for the mec2-1 strain (AID 157); conditions: S. cerevisiae mec2-1 strain, active compounds read high
Outline: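 Readout is yeast growth inhibition, normalised to vehicle-treated controls, in the mec2-1 strain exposed to compound.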

[3] = NCI Yeast Anticancer Drug Screen. Data for the sgs1 mgt1 strain (AID 161);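 further: 0% = growth of cultures given vehicle only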; conditions: S. cerevisiae sgs1 mgt1 strain, active compounds read high
Outline: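 Yeast cells carrying a defined DNA-repair defect were exposed to test compounds. Growth inhibition was measured relative to vehicle-treated controls.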

[4] = NCI Yeast Anticancer Drug Screen. Data for the cln2 rad14 strain (AID 165);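 further: 0% = growth equal to vehicle treated cultures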; conditions: S. cerevisiae cln2 rad14 strain, active compounds read high
Outline: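 Relative to vehicle controls, growth inhibition of compound-treated cln2 rad14 yeast was recorded.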

[5] = NCI Yeast Anticancer Drug Screen. Data for the bub3 strain (AID 167); conditions: S. cerevisiae bub3 mutant strain, active compounds read high
Outline: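 Yeast carrying a defined mutation is treated with each compound, and growth is compared with that of vehicle-exposed cells to give inhibition.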

[6] = NCI Yeast Anticancer Drug Screen. Data for the mlh1 rad18 strain (AID 175); conditions: S. cerevisiae mlh1 rad18 strain growth inhibition, active compounds read high
Outline: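 Test agents were incubated with a yeast strain of defined genotype (DNA damage repair defect). Inhibition of growth was derived by comparison with vehicle-exposed cultures.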

[7] = at 5.0 µM (retest, dose inferred, filed as 0.5)
[8] = at 50.0 µM (retest, dose inferred, filed as 5.0)

Measured: growth inhibition

C=C(C#N)C(=O)OCC(CC)CC.C=C(C#N)C(=O)OCC(CC)CC.CS(C)=O.CS(C)=O.Nc1c(N=Nc2ccc(-c3ccc(N=Nc4cc(S(=O)(=O)[O-])c5ccccc5c4N)cc3)cc2)cc(S(=O)(=O)[O-])c2ccccc12.[Pt+2]
active: [1]; [8] 98% | [1]; at 50.0 µM 96.8% | [2]; [8] 98% | [2]; at 50.0 µM 96.9% | [3]; [8] 97% | [3]; at 50.0 µM 96.5% | [4]; [8] 98% | [4]; at 50.0 µM 95.8% | [5]; [8] 98% | [5]; at 50.0 µM 92.9% | [6]; [8] 97% | [6]; at 50.0 µM 96.5%
inactive: [1]; [7] -13% | [2]; [7] 6% | [3]; [7] 1% | [4]; [7] -1% | [5]; [7] 3% | [6]; [7] -6%

CCC(=S)N(C)O
active: [1]; [7] 95% | [1]; [8] 96% | [2]; [7] 99% | [2]; [8] 98% | [3]; [7] 100% | [3]; [8] 98% | [4]; [7] 98% | [4]; [8] 91% | [5]; [7] 100% | [5]; [8] 97% | [6]; [7] 98% | [6]; [8] 97% | [6]; at 50.0 µM 86.2%
inactive: [1]; at 50.0 µM 66.5% | [2]; at 50.0 µM 50.9% | [3]; at 50.0 µM 69% | [4]; at 50.0 µM 45.1% | [5]; at 50.0 µM 52%

CCOC(=O)C1SC(=Nc2ccc(Cl)cc2C)N=C1C (configuration not stated)
inactive: [1]; [7] 29% | [2]; [7] 25% | [3]; [7] 32% | [4]; [7] 22% | [5]; [7] 24% | [6]; [7] 35%
active: [1]; [8] 98% | [1]; at 50.0 µM 89% | [2]; [8] 97% | [2]; at 50.0 µM 92.2% | [3]; [8] 99% | [3]; at 50.0 µM 91.7% | [4]; [8] 97% | [4]; at 50.0 µM 90.2% | [5]; [8] 98% | [5]; at 50.0 µM 91.2% | [6]; [8] 98% | [6]; at 50.0 µM 90%

CN(Cc1cnc2nc(N[Si](C)(C)C)nc(N[Si](C)(C)C)c2n1)c1ccc(C(=O)NC(CCC(=O)O[Si](C)(C)C)C(=O)O[Si](C)(C)C)cc1 (configuration not stated)
active: [1]; [8] 89% | [1]; at 50.0 µM 91% | [2]; [8] 97% | [2]; at 50.0 µM 98.3% | [3]; [8] 72% | [5]; [8] 90% | [6]; [8] 81%
inactive: [1]; [7] 19% | [2]; [7] 66% | [3]; [7] 2% | [3]; at 50.0 µM 64.7% | [4]; [7] -8% | [4]; [8] 47% | [4]; at 50.0 µM 26% | [5]; [7] -4% | [5]; at 50.0 µM 69.7% | [6]; [7] 15% | [6]; at 50.0 µM 60.6%

CCCCCCCCCCCCCCNCCC(=O)O
inactive: [1]; [7] -8% | [2]; [7] 23% | [3]; [7] 2% | [4]; [7] -8% | [5]; [7] -6% | [6]; [7] -13%
active: [1]; [8] 99% | [1]; at 50.0 µM 99.1% | [2]; [8] 100% | [2]; at 50.0 µM 99.5% | [3]; [8] 98% | [3]; at 50.0 µM 99.1% | [4]; [8] 99% | [4]; at 50.0 µM 99.2% | [5]; [8] 99% | [5]; at 50.0 µM 99.3% | [6]; [8] 99% | [6]; at 50.0 µM 99.3%

COc1cccc(C2CC(C)(O)Oc3cc4c(cc32)OCO4)c1 (configuration not stated)
inactive: [1]; [7] 4% | [1]; [8] 36% | [1]; at 50.0 µM 33.8% | [2]; [7] 5% | [2]; [8] 16% | [2]; at 50.0 µM 50.7% | [3]; [7] -12% | [3]; [8] 9% | [3]; at 50.0 µM 29.4% | [4]; [7] 8% | [4]; [8] 44% | [4]; at 50.0 µM 54.6% | [5]; [7] 2% | [5]; [8] 57% | [5]; at 50.0 µM 46.4% | [6]; [7] -14% | [6]; [8] 38% | [6]; at 50.0 µM 53%

CN(C)CCCCN1c2ccccc2Sc2ccc(C(=O)c3ccccc3)cc21
inactive: [1]; [7] 0% | [1]; [8] 65% | [2]; [7] -2% | [3]; [7] 3% | [4]; [7] 2% | [5]; [7] 4% | [6]; [7] 0%
active: [1]; at 50.0 µM 99.8% | [2]; [8] 81% | [2]; at 50.0 µM 99.8% | [3]; [8] 79% | [3]; at 50.0 µM 99.8% | [4]; [8] 70% | [4]; at 50.0 µM 99.3% | [5]; [8] 77% | [5]; at 50.0 µM 99.7% | [6]; [8] 82% | [6]; at 50.0 µM 99.6%

CC(C)C(=O)/C=C/c1ccc(Cl)cc1Cl
inactive: [1]; [7] -8% | [1]; [8] 46% | [1]; at 50.0 µM 69.8% | [2]; [7] -10% | [2]; [8] 48% | [3]; [7] -16% | [3]; [8] 31% | [3]; at 50.0 µM 69.6% | [4]; [7] 12% | [4]; [8] 36% | [4]; at 50.0 µM 52.5% | [5]; [7] -32% | [5]; [8] 54% | [5]; at 50.0 µM 69.4% | [6]; [7] -5% | [6]; [8] 48% | [6]; at 50.0 µM 40.3%
active: [2]; at 50.0 µM 71.8%

CC(=O)Oc1ccc(/C=C/c2ccncc2)cc1
inactive: [1]; [7] -164% | [1]; [8] -78% | [1]; at 50.0 µM 67.8% | [2]; [7] -47% | [2]; [8] -33% | [2]; at 50.0 µM 44% | [3]; [7] -65% | [3]; [8] 7% | [3]; at 50.0 µM 60% | [4]; [7] -58% | [4]; [8] -32% | [4]; at 50.0 µM 50.1% | [5]; [7] -58% | [5]; [8] 6% | [6]; [7] -157% | [6]; [8] -69% | [6]; at 50.0 µM 48.2%
active: [5]; at 50.0 µM 84.7%
